Reference: PubChem BioAssay
Where “and” joins values, the source holds several entries; their conditions need not be identical. Equal entries are not always repeated. The source holds several records for some structures; these can differ, active in one and inactive in another. Calls of active or inactive are those of the source.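 The calls were made as follows, unless noted: active = compounds whose cell count with miR-34 switched on is under 0.7 times the count with it off; inactive = the rest.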

What was measured:
[1] = viability loss with induced miR-34 in A549 – imaging, A549 dox-inducible miR-34, nuclei and caspase counts, primary screen (AID 1347080); conditions: A549 miR-34 inducible, Hoechst nuclei count, 48 h
[2] = MELAS cybrid and Rieske KO viability enhancers – cell-based, MELAS cybrids, Rieske KO mouse fibroblasts, CellTiter-Glo, primary screen (AID 1508586;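 active = mean z-score across replicates of 1.96 or higher in either the MELAS or the Rieske mutant cell line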;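 also: z relative to plate mean and SD of compound and empty wells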); conditions: low glucose
[3] = stronger effect = lower value, cell number ratio, induced over uninduced
[4] = measured here: relative caspase fold change +Dox/-Dox
[5] = measured here: total cells with miR-34 induction, stronger effect = lower value
[6] = measured here: total cells without miR-34 induction
[7] = MELAS cybrid survival, CellTiter-Glo 48 h, stronger effect = higher value
[8] = Rieske KO mouse fibroblast survival, CellTiter-Glo 72 h
Also: test concentration not given here.

SMILES	fold change [1, 3]	fold change [1, 4]	cell count [1, 5]	cell count [1, 6]	z-score [2, 7]	z-score [2, 8]
Nc1ncn(C2CC(O)C(CO)O2)c(=O)n1 (centres undefined)	0.936 (inactive)	0.727	7530	8050	-0.461 (inactive)	0.644
O=C(O)c1ccc(N2C(=O)C(=Cc3ccc(-c4ccc([N+](=O)[O-])cc4)o3)C=C2c2ccccc2)cc1	0.852 (inactive)	1.02	7620	8950	-0.417 (inactive)	0.868
CCN(CC)CCN(Cc1ccc(-c2ccc(C(F)(F)F)cc2)cc1)C(=O)Cn1c(SCc2ccc(F)cc2)nc(=O)c2c1CCC2	0.577 (active)	1.58	1110	1920	-0.397 (inactive)	-1.15
Cc1nc(N(C)C(=O)Cc2ccc(-c3ccccn3)cc2)sc1S(N)(=O)=O	0.911 (inactive)	0.414	7530	8270	-0.339 (inactive)	-0.561
CCCSc1nc(NC2CC2c2ccc(F)c(F)c2)c2nnn(C3CC(OCCO)C(O)C3O)c2n1 (centres undefined)	0.894 (inactive)	0.998	6430	7190	-0.266 (inactive)	-0.123
CC(NC(=O)C(O)C(C)C)C(=O)NC1C(=O)N(C)CCc2ccccc21 (centres undefined)	0.932 (inactive)	0.791	7480	8020	-0.185 (inactive)	-1.14
C=C[C@@]1(C)CC(OC(=O)CSC2C[C@H]3CC[C@@H](C2)N3C)[C@]2(C)C(C)CC[C@]3(CCC(=O)[C@H]32)C(C)C1O (some centres undefined)	0.984 (inactive)	1.2	7780	7910	2.23 (active)	5.36
O=C(NS(=O)(=O)c1ccc(Br)s1)c1ccc(Cl)cc1Cl	0.902 (inactive)	0.488	7360	8160	-0.252 (inactive)	-0.754
O=C(C=Cc1cccc(S(=O)(=O)Nc2ccccc2)c1)NO	0.967 (inactive)	0.71	1120	1160	0.973 (inactive)	1.18
CC[C@]1(O)C[C@@H]2CN(CCc3c([nH]c4ccccc34)[C@@](C(=O)OC)(c3cc4c(cc3OC)N(C=O)[C@@H]3[C@@]45CCN4CC=C[C@@](CC)(C(OC(C)=O)[C@]3(O)C(=O)OC)[C@H]45)C2)C1 (some centres undefined)	1.22 (inactive)	0.801	1340	1100	0.317 (inactive)	-1.38
COc1cccc2c1C(=O)c1c(O)c3c(c(O)c1C2=O)C[C@@](O)(C(=O)CO)CC3O[C@H]1CC(N)C(O)C(C)O1 (some centres undefined)	0.879 (inactive) and 1.08 (inactive)	1.03 and 0.95	1470 and 1780	1680 and 1650	5.38 (active) and -0.136 (inactive)	4.45 and -2.31
O=C1C(Cc2ccc(O)cc2)N2C(=O)CCN(C(=O)NCc3ccccc3)[C@H]2CN1Cc1cccc2ccccc12 (some centres undefined)	1.06 (inactive)	0.528	2850	2690	-0.585 (inactive)	-0.172
C#C[C@@]1(O)CC[C@H]2[C@@H]3CCc4cc(O)ccc4[C@@H]3CC[C@@]21C	0.952 (inactive)	0.969	6120	6420	0.773 (inactive)	0.776
O=[N+]([O-])c1cn2c(n1)OCC(OCc1ccc(OC(F)(F)F)cc1)C2 (centres undefined)	0.949 (inactive)	0.871	6600	6960	-0.338 (inactive)	0.787
CC(C)(C)NS(=O)(=O)c1cncc(-c2cc(F)c3nc(N)nn3c2)c1	0.874 (inactive)	1.55	8160	9340	-0.353 (inactive)	-0.161
C#C[C@]1(O)CC[C@H]2[C@@H]3CCC4=CC(=O)CC[C@@H]4[C@@H]3CC[C@@]21C	0.857 (inactive)	0.775	7940	9270	-0.24 (inactive)	-0.172
S=C=Nc1cccc(NC(=S)NCCCCNC(=S)Nc2cccc(N=C=S)c2)c1	0.972 (inactive)	0.614	7440	7650	-0.615 (inactive)	0.0526
C=C[C@]1(C)CC(OC(=O)CSC(C)(C)CNC(=O)C(N)C(C)C)[C@@]2(C)C(C)CC[C@]3(CCC(=O)[C@H]32)C(C)C1O (some centres undefined)	0.851 (inactive)	1.9	6360	7470	6.17 (active)	2.78
O=C1c2ccc(Nc3ccc(F)cc3F)cc2CCc2ccc(OCC(O)CO)cc21 (centres undefined)	0.924 (inactive)	0.413	6890	7450	-0.55 (inactive)	0.56
Oc1ccc(C2COc3cc(O)ccc3C2)cc1 (centres undefined)	1.04 (inactive) and 0.979 (inactive)	1.09 and 0.678	6090 and 7580	5860 and 7740	-0.326 (inactive)	-0.182
Cc1cc(C=C2SC(=S)NC2=O)c(C)n1-c1cccnc1	0.889 (inactive)	0.503	7760	8720	-0.359 (inactive)	-0.24
NC(=O)N1CCC(CC(=O)N2CCC(C3c4ncc(Br)cc4CCc4cc(Cl)cc(Br)c43)CC2)CC1 (centres undefined)	1.04 (inactive)	0.678	5310	5110	-0.458 (inactive)	0.637

SMILES	fold change [1, 3]	fold change [1, 4]	cell count [1, 5]	cell count [1, 6]	z-score [2, 7]	z-score [2, 8]
CC(CN1CC(=O)NC(=O)C1)N1CC(=O)NC(=O)C1 (centres undefined)	0.969 (inactive)	1.09	5760	5950	-0.442 (inactive)	0.325
CCC1OC(=O)C(C)C(OC2C[C@@](C)(OC)C(O)C(C)O2)C(C)C(OC2OC(C)CC(N(C)C)C2O)[C@](C)(O)CC(C)CN(C)C(C)C(O)[C@]1(C)O (some centres undefined)	0.925 (inactive)	0.82	8110	8770	-0.213 (inactive)	0.708
CCCN(CCc1cccs1)C1CCc2c(O)cccc2C1 (centres undefined)	0.911 (inactive)	0.584	8660	9500	-0.281 (inactive)	-0.2
C[C@@H]1C(=O)O[C@H]2CC34[C@H]5C[C@@H](C(C)(C)C)C36C(OC(=O)[C@H]6O)O[C@@]4(C(=O)O5)[C@]21O (some centres undefined)	0.955 (inactive)	1.23	7970	8340	-0.0435 (inactive)	0.0455
Cc1ccc(C(=O)N(CCCN)C(c2oc3cc(Cl)ccc3c(=O)c2Cc2ccccc2)C(C)C)cc1 (centres undefined)	0.942 (inactive)	0.732	1220	1290	2.62 (active)	0.0146
C#CCC(c1nc2cc(Cl)ccc2c(=O)n1Nc1ccccc1)N(CCCN)C(=O)c1cccc(Cl)c1F (centres undefined)	0.689 (active)	0.42	882	1280	1.61 (inactive)	0.152
NS(=O)(=O)c1ccc(NC(=O)Nc2ccc(F)cc2)cc1	0.971 (inactive)	0.438	8130	8360	-0.152 (inactive)	-0.0443
Cn1c(=O)c(F)c(Nc2ccc(I)cc2F)c2c(=O)n(CC(O)CO)cnc21 (centres undefined)	1.04 (inactive)	0.57	3130	3010	-0.414 (inactive)	-1.17
NC(=O)c1ncn(C2OC(CO)C(O)C2O)c1N (centres undefined)	0.801 (inactive)	0.953	7500	9360	0.179 (inactive)	0.0953
COc1ccc(CNc2nc(N3CCCC3CO)ncc2C(=O)NCc2ncccn2)cc1Cl (centres undefined)	0.988 (inactive)	1.09	8210	8300	-0.603 (inactive)	-0.114
Cc1cc(=O)oc2c(C=O)c(O)ccc12	0.88 (inactive)	0.552	8210	9320	-0.241 (inactive)	0.915
COc1ccc(NS(=O)(=O)c2sc3ccc(Cl)cc3c2C)cc1N1CCNCC1	0.966 (inactive)	0.423	7390	7650	-0.345 (inactive)	-0.0807
O=C(NCCO)c1cccc(-c2cc(Nc3ccc(OC(F)(F)F)cc3)ncn2)c1	0.847 (inactive)	0.626	7400	8740	-0.469 (inactive)	0.943
CNC(=O)C(Cc1c[nH]c2ccccc12)NC(=O)C(CC(=O)NO)CC(C)C (centres undefined)	0.883 (inactive)	0.261	7640	8650	0.112 (inactive)	0.643
CCCCCCOC(=O)N=C(N)c1ccc(NCc2nc3cc(C(=O)N(CCC(=O)OCC)c4ccccn4)ccc3n2C)cc1	0.94 (inactive)	0.85	8810	9380	-0.278 (inactive)	0.124
COc1ccc(-c2cc(=O)c3c(O)cc(OC4OC(COC5OC(C)C(O)C(O)C5O)C(O)C(O)C4O)cc3o2)cc1O (centres undefined)	0.912 (inactive)	0.985	7570	8300	-0.28 (inactive)	0.179
CN(CC1COCCO1)S(=O)(=O)Nc1ccc2ccc3ncc(-c4cnn(C)c4)cc3c(=O)c2c1 (centres undefined)	0.745 (inactive)	1.24	3290	4410	4.55 (active)	2.15
CC1C=CC=CC=CC=CC=CC=CC=CC(OC2OC(C)C(O)C(N)C2O)CC2O[C@@](O)(CC(O)CC(O)C(O)CCC(O)CC(O)CC(=O)OC(C)C(C)C1O)CC(O)C2C(=O)O (some centres undefined)	0.819 (inactive)	1.3	6680	8160	-0.196 (inactive)	0.383
COC1C=CO[C@@]2(C)Oc3c(C)c(O)c4c(O)c(c(C=NN5CCN(C)CC5)c(O)c4c3C2=O)NC(=O)C(C)=CC=CC(C)C(O)C(C)C(O)C(C)C(OC(C)=O)C1C (some centres undefined)	0.973 (inactive)	0.46	7970	8200	-0.298 (inactive)	0.515
CCNC(=O)Nc1ccc(-c2nc3c(c(N4CCOCC4C)n2)CCN(C2COC2)C3)cc1 (centres undefined)	0.905 (inactive)	0.555	2790	3080	2.89 (active)	-0.834
Cc1cc(C(C)Nc2ccccc2C(=O)O)c2nc(N3CCOCC3)cc(=O)n2c1 (centres undefined)	0.956 (inactive)	0.866	5770	6030	-0.296 (inactive)	-0.288
C[C@]12C=CC(=O)C=C1CC[C@@H]1[C@H]2C(O)C[C@@]2(C)[C@H]1CC[C@@]2(O)C(=O)CO (some centres undefined)	0.833 (inactive)	1.24	4970	5970	-0.42 (inactive)	-1.24
